Screening data deposited in PubChem BioAssay by several laboratories.
Only some compounds are listed: those with a hit (about 6.7% of all), similar ones and a draw of the others.
BoNT F protease: inhibitors of Botulinum neurotoxin F light chain protease. Multiplex microsphere protease cleavage assay, flow cytometry. inhibition, % at 10 µM. 360,000 compounds, 0.22% hits; in the data active = inhibition above about 35%, passing the limit was not always enough; inconclusive = no clear call, values can overlap the other calls; note: plate controls were buffer without enzyme for full effect and enzyme alone for no effect
BoNT A protease: inhibitors of Botulinum neurotoxin A light chain protease; 360,000 compounds, 0.17% hits; inhibition, % at 10 µM; multiplex microsphere protease substrate cleavage, flow cytometry; in the data active = inhibition above about 30%; inconclusive = no clear call, values can overlap the other calls; note: plate controls were buffer without enzyme for full effect and enzyme alone for no effect
GDH-TPI counter-1: GDH-TPI coupled enzyme inhibition counter-screen; GDH-TPI coupled enzyme counterscreen, NADH absorbance; inhibition, % at 4.8 µM; 360,000 compounds, 1.2% hits; in the data active = inhibition above about 30%;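 note: 0% = DMSO wells and 100% = wells lacking the enzyme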
Mtb FBA inh: inhibitors of M. tuberculosis fructose-bisphosphate aldolase | P9WQA3 | purified M. tuberculosis FBA, fluorescence read-out | inhibition, % at 1 µM | 360,000 compounds, 2.3% hits;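 note: 0% = vehicle and 100% = reference inhibitor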
Anthrax LF inh2: inhibitors of Bacillus anthracis lethal factor protease; P15917; AID 588501; 360,000 compounds, 0.12% hits; inhibition, % at 10 µM; multiplex microsphere protease cleavage assay, LF; in the data active = inhibition above about 30%; inconclusive = no clear call, values can overlap the other calls; note: plate controls were buffer without enzyme for full effect and enzyme alone for no effect
Bead autofluor: compound fluorescence in toxin protease inhibitor counterscreen | 360,000 compounds, 3.1% hits | fluorescence intensity (test concentration not listed) | AID 624483 | compound autofluorescence counterscreen, microsphere flow cytometry; active compounds read high; in the data active = fluorescence intensity above about 16000; inconclusive = no clear call, values can overlap the other calls
Mtb FBA inh conf: Mtb FBA inhibition, confirmed. inhibition, % at 1 µM. purified M. tuberculosis FBA, fluorescence read-out. shares compounds with Mtb FBA inh. 5,600 compounds, 78% hits. AID 651616;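 note: 0% = vehicle wells and 100% = reference inhibitor wells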
GDH-TPI counter-2: inhibits GDH-TPI coupling enzymes, flagging Mtb FBA hits; shares compounds with Mtb FBA inh; GDH-TPI coupled enzyme counterscreen, fluorescence; inhibition, % at 1 µM; 5,600 compounds, 81% hits; AID 652141; in the data active = inhibition above about 10%
* hit, by the source's call; ? = inconclusive; / = no result given; + = active, no number. Cut-off read from the data, not from the text of the source, unless noted: active = inhibition above about 27%; inactive = the rest.

SMILES	BoNT F protease	BoNT A protease	GDH-TPI counter-1	Mtb FBA inh	Anthrax LF inh2	Bead autofluor	Mtb FBA inh conf	GDH-TPI counter-2
Cc1cn(CC(=O)NCCCc2ccccc2)c(=O)[nH]c1=O	4	0	-1	-2	-1	3786	/	/
CCOc1ccc(-n2c(C)cc(/C=N/NC(=O)C(N)=O)c2C)cc1	-10	-3	8	-3	-6	4814	/	/
O=c1c2ccccc2nc2ccccn12	-3	-1	1	109*	-4	4455	163*	151*
CC(=O)Nc1ccc(S(=O)(=O)Nc2nc3nc(-c4ccccc4)cc(-c4ccccc4)n3n2)cc1	13	2	7	24	-5	3121	/	/
Cc1[nH]c2ccccc2c1/C=N/NC(=O)c1cccc(F)c1	3	0	19	2	-1	3335	/	/
Cc1c(C)c2ccc(OCC(=O)NC3CCN(Cc4ccccc4)CC3)c(C)c2oc1=O	0	0	7	38*	-1	6909	60*	48*
CS(=O)(=O)c1cccc(C(=O)Nc2ccc3c(c2)OCCCO3)c1	14	2	3	-5	1	3483	/	/
CCOC(=O)C1=C(C)N(c2ccccc2)C(=O)/C1=C\c1cccs1	-12	0	16	2	-6	2488	/	/
CC(CCc1ccccc1)NC(=O)CN(C)Cc1ccc(F)cc1 (stereo unspecified)	-24	-4	-6	0	-6	4043	/	/
Nc1c(-c2ccccc2)n[nH]c1-c1ccccc1	-5	?	2	40*	-2	23500*	72*	50*
COc1ccc([C@H]2CC(=O)C=C(c3cccc4c3sc3ccccc34)C2)cc1OC	-2	0	20	0	-3	3894	/	/
CCCCCC1CC(/C(C)=N/NC(N)=O)OC1=O (stereo unspecified)	0	0	11	0	2	3290	/	/
CC(=O)Nc1ccc(S(=O)(=O)Nc2nc3ccccc3nc2N2CCc3ccccc3C2)cc1	-10	1	22	12	-4	2885	/	/
O=P(/C(=N/O)N1CCOCC1)(N1CCOCC1)N1CCOCC1	?	1	-3	1	2	4131	/	/
Nc1nc(-c2ccc(-c3ccccc3)cc2)cs1	-4	0	3	33*	2	4540	+	+
O=C(CNC(=O)c1ccc2c(c1)OCO2)Nc1cccc(Br)c1	-13	0	11	4	0	2943	/	/
Cc1ccc(S(=O)(=O)Nc2ccc(N3CCOCC3)nc2)cc1	1	0	-12	-9	-3	4598	/	/
Fc1ccc(/C=C\c2nccc3c2[nH]c2ccccc23)cc1	-1	5	2	74*	2	6526	19	20*
CCC(C)/C(C)=N/NC(=O)CNS(=O)(=O)c1ccc([N+](=O)[O-])cc1 (stereo unspecified)	-3	0	-1	-1	7	5067	/	/
CCOC(=O)C1=C(C)NC2=C(C(=O)CCC2)C1c1cccnc1 (stereo unspecified)	-6	-2	13	36*	0	23612*	9	4
O=C(c1cnccn1)N(c1ccccc1)C1(C(=O)NC2CCCC2)CCCCC1	?	0	-13	-17	5	3500	/	/
Cc1cc(NC(=O)c2cccs2)cc(-c2nc3ncccc3o2)c1O	-7	-2	8	2	-3	5653	/	/
Cc1c(C)c2ccc(OCC(=O)NCCN3CCOCC3)c(C)c2oc1=O	-2	0	3	47*	0	5804	+	+
N#CC(c1nc2ccccc2nc1N1CCCC1)S(=O)(=O)c1ccccc1 (stereo unspecified)	3	26	15	106*	16	7355	+	182*
Cc1cc(S(=O)(=O)N2CCCCC2CCNC(=O)C(=O)NCc2cccnc2)ccc1F (stereo unspecified)	-7	-2	-3	-1	-1	6954	/	/
SMILES	BoNT F protease	BoNT A protease	GDH-TPI counter-1	Mtb FBA inh	Anthrax LF inh2	Bead autofluor	Mtb FBA inh conf	GDH-TPI counter-2
COc1ccc(-c2nnc(NC(=O)C(C)C)s2)c(OC)c1	-14	-1	18	36*	-17	5896	101*	102*
CC(=O)OC(C)(C)C1Cc2cc3ccc(=O)oc3cc2O1 (stereo unspecified)	-7	1	10	104*	-1	3939	0	-2
CCCn1c(=O)c2ccccc2n2c(SCc3c(C(=O)OCC)oc4ccccc34)nnc12	-1	1	11	-1	0	10290	/	/
O=C(CN1CCN(S(=O)(=O)c2ccccc2)CC1)Nc1ccc(Cl)cn1	?	-1	-10	2	-1	3805	/	/
CCCC(=O)Nc1cc(-c2nc3ncccc3o2)ccc1C	-14	0	11	60*	-2	2636	99*	65*
CCOC(=O)C1CCN(C(=O)Nc2ccc3nccnc3c2)CC1	-9	0	19	37*	4	5014	57*	38*
O=C(Nc1ccccc1C(=O)N1CCN(Cc2ccccc2)CC1)c1ccccn1	7	1	7	-2	0	3496	/	/
Cc1nn2c(-c3ccccc3)c(-c3ccccc3)nc2[nH]c1=O	21	2	17	8	5	3493	/	/
O=C(Cc1ccccc1)Nc1ccc2c(c1)C(=O)N(CC1CCCO1)C2=O (stereo unspecified)	0	0	1	31*	1	2195	149*	99*
Cc1ccc(-c2cc(C(=O)NCCc3ccc(S(N)(=O)=O)cc3)c3ccccc3n2)cc1	-4	0	13	34*	-1	2051	177*	179*
CC(Oc1ccc2ccc(=O)oc2c1)C(=O)N1CCOCC1 (stereo unspecified)	3	0	0	42*	2	5001	155*	122*
COc1ccccc1NC(=O)CNC(=O)c1ccccc1	-7	0	1	-2	-1	2610	/	/
O=C(O)c1cccc([N+](=O)[O-])c1C(=O)Nc1cccc2ccccc12	-20	-4	8	48*	5	3832	116*	99*
